From PubChem BioAssay AID1986 (Sanford-Burnham Center for Chemical Genomics, 2009)
The whole screen tested about 290,000 compounds, of which about 890 (0.31%) were called active. The sample holds actives, similar compounds and a random draw of the others, so the mix is not that of the screen. Cut-off read from the data, not from the text of the source: active = inhibition mostly above about 52% (no sharp cut-off); inactive = mostly below about 76%.

Experiment: cell-free HIV fusion peptide-binding blockers – biochemical, uHTS, fluorescence dequenching, primary screen (AID 1986)
Conditions: 30 min, stronger effect = higher value
[1] = measured here: repeat confirmation average inhibition, at 18.6 µM

For `O=c1c2ccccc2nc(Cc2ccccc2)n1-c1cccc(O)c1`, the inhibition (at 20 µM) was -1% (inactive).

With `C=CCn1c(O)c(C(C)=NCCCn2ccnc2)c(=O)[nH]c1=O` the inhibition (at 20 µM) was 0.6% (inactive).

In the case of `C=CCc1cc(C=C2C(=O)N(C)C(=O)N(C)C2=O)cc(OCC)c1OCc1ccccc1`, the inhibition (at 20 µM) is reported as 11.3% (inactive).

In the case of `CN1/C(=C\C=C\C2=[N+](C)c3ccc4ccccc4c3C2(C)C)C(C)(C)c2ccccc21`, the inhibition (at 20 µM) is reported as 65.1% (active) and the inhibition [1] is reported as 90.9%.

With `CCC(C)n1c(O)c(C=NCC2CCCO2)c(=O)[nH]c1=S` (stereo not drawn) the inhibition (at 20 µM) was -0.8% (inactive).

With `O=C1NC(=O)N(Cc2ccco2)C(=O)/C1=C\c1cccn1CCOc1ccc(Cl)cc1` the inhibition (at 20 µM) was 93.3% (inactive) and the inhibition [1] was 0.8%.

For `CCN1CCN(c2ccc(N)cc2C)CC1`, the inhibition (at 20 µM) was -1.1% (inactive).

For `Cc1ccc(N2C(=O)NC(=O)C(CCc3ccccn3)(Cc3cccc(Cl)c3Cl)C2=O)cc1` (stereo not drawn), the inhibition (at 20 µM) was 0.2% (inactive).

With `c1cc(CCN2CCCC2)ccn1` the inhibition (at 20 µM) was 1.8% (inactive).

For `COc1cccc(CNC(=O)CCC(=O)N2C[C@H]3C[C@H](C2)c2cccc(=O)n2C3)c1OC`, the inhibition (at 20 µM) was 1.4% (inactive).

With `CC12CN3CCN(CC(C3)C1O)C2` (stereo not drawn) the inhibition (at 20 µM) was -2.7% (inactive).

With `Cc1cccc(-n2c(O)c(C=Nc3ccc(Br)cn3)c(=O)[nH]c2=O)c1` the inhibition (at 20 µM) was 144% (inactive).

With `Cc1cccc(N2C(=O)NC(=O)/C(=C\c3ccc4c(c3)CCCN4Cc3ccccc3)C2=O)c1` the inhibition (at 20 µM) was 48.8% (inactive).

With `COc1ccc(N2C(=O)/C(=C/c3cccs3)C(=O)NC2=S)cc1` the inhibition (at 20 µM) was 15.2% (inactive).

For `Fc1ccccc1N1CCN(Cc2c(F)cccc2F)CC1`, the inhibition (at 20 µM) was -0.2% (inactive).

With `Cc1cccc(-n2c(O)c(/C=C/C=Nc3ccccc3)c(=O)[nH]c2=O)c1` the inhibition (at 20 µM) was 147% (inactive).

In the case of `COc1cccc(N2C(=O)NC(=O)/C(=C/c3ccc([N+](=O)[O-])s3)C2=O)c1`, the inhibition (at 20 µM) is reported as 45.2% (inactive).

In the case of `O=C(N=Nc1c(O)[nH]c(=O)[nH]c1=O)C1COc2cc3ccccc3cc2O1` (stereo not drawn), the inhibition (at 20 µM) is reported as 4.2% (inactive).

With `CN1/C(=C\C=Nc2ccccc2)C(C)(C)c2ccccc21` the inhibition (at 20 µM) was 0.8% (inactive).

For `Cc1cccc(N=Nc2ccc(N(C)C)cc2)c1`, the inhibition (at 20 µM) was -1.7% (inactive).

For `CCCc1cc(=O)oc2cc(OCC(=O)N3C[C@H]4C[C@@H](C3)c3cccc(=O)n3C4)ccc12`, the inhibition (at 20 µM) was 3% (inactive).

For `COc1ccc(OC(=O)N(C)C)c(CN(C)C)c1`, the inhibition (at 20 µM) was 0.5% (inactive).

In the case of `O=C(CCc1nnc2ccc(NCc3ccccc3Cl)nn12)N1CCC2(CC1)OCCO2`, the inhibition (at 20 µM) is reported as 1% (inactive).

For `COc1ccc(CN2CCN(c3ccccc3)CC2)c(C)c1C`, the inhibition (at 20 µM) was -1.3% (inactive).

For `COc1ccc(CN2C(=O)NC(=O)/C(=C/c3ccoc3)C2=O)cc1`, the inhibition (at 20 µM) was 146% (inactive).

In the case of `CCN(CC)C(=O)c1ccc(NC(=O)CN2CCc3cc(OC)c(OC)cc3C2)cc1`, the inhibition (at 20 µM) is reported as -1.3% (inactive).

For `Cc1cc2c(C(F)(F)F)cc(=O)oc2c2c1NCCC2`, the inhibition (at 20 µM) was 51.9% (active) and the inhibition [1] was 56.2%.

For `CN1C(=O)C(=Cc2ccc(N3CCCCCC3)cc2)C(=O)N(C)C1=O`, the inhibition (at 20 µM) was 16.5% (inactive).

With `O=c1cc(C(F)(F)F)c2cc3c4c(c2o1)CCCN4CCC3` the inhibition (at 20 µM) was -0.6% (inactive).

For `Cc1cccc(N2C(=O)NC(=O)/C(=C\c3cc(C)n(-c4sc5c(c4C#N)CCCC5)c3C)C2=O)c1C`, the inhibition (at 20 µM) was 22% (inactive).

In the case of `C=C1N2CCC(CC2)C1(O)c1ccccc1C` (stereo not drawn), the inhibition (at 20 µM) is reported as 1.2% (inactive).

In the case of `Cc1ccc(-n2c(O)c(C=Nc3ccc(Br)cn3)c(=O)[nH]c2=O)cc1`, the inhibition (at 20 µM) is reported as 124% (active).

With `O=C(C(Cc1ccccc1)NS(=O)(=O)c1ccc(F)cc1)N1CCC2(CC1)OCCO2` (stereo not drawn) the inhibition (at 20 µM) was 3.1% (inactive).

In the case of `CCCOP(=O)(OCCC)C(NC(=O)c1cc(OC)c(OC)c(OC)c1)c1ccccc1` (stereo not drawn), the inhibition (at 20 µM) is reported as -1.1% (inactive).

In the case of `O=C1NC(=O)N(c2ccccc2)C(=O)/C1=C\c1ccccc1[N+](=O)[O-]`, the inhibition (at 20 µM) is reported as 3.7% (inactive).

For `O=C(c1cccnc1)C1CCCN(Cc2nc(-c3cnccn3)no2)C1` (stereo not drawn), the inhibition (at 20 µM) was -0.9% (inactive).

With `C=CCN1C(=O)/C(=C/c2cccs2)C(=O)NC1=S` the inhibition (at 20 µM) was 15.5% (inactive).

With `COc1cc(CC2(CCc3ccncc3)C(=O)N(C)C(=O)N(C)C2=O)cc(OC)c1OC` the inhibition (at 20 µM) was 2.3% (inactive).

For `CCOP(=O)(OCC)C(O)c1ccc(Br)cc1` (stereo not drawn), the inhibition (at 20 µM) was -1% (inactive).

With `Cc1cc(C)nc(N2Cc3ccccc3C2=N)n1` the inhibition (at 20 µM) was -3.6% (inactive).

In the case of `CCCCn1c(O)c(C(C)=NCCc2c[nH]c3ccccc23)c(=O)[nH]c1=O`, the inhibition (at 20 µM) is reported as 0.5% (inactive).

With `CN1C(=O)NC(=O)/C(=C/c2ccc([N+](=O)[O-])o2)C1=O` the inhibition (at 20 µM) was 27.7% (inactive).

With `O=c1[nH]c(O)c(N=Nc2ccc(SC(F)F)cc2)c(=O)[nH]1` the inhibition (at 20 µM) was 3.1% (inactive).

For `O=C(C(Cc1ccccc1)NS(=O)(=O)c1cccc2nsnc12)N1CCC2(CC1)OCCO2` (stereo not drawn), the inhibition (at 20 µM) was 103% (active).

In the case of `COc1ccc(/C=C2/C(=O)NC(=O)N(Cc3ccco3)C2=O)cc1`, the inhibition (at 20 µM) is reported as 50.2% (active).

In the case of `Cc1ccc(-n2c(O)c(/C=C/C=Nc3ccccc3)c(=O)[nH]c2=O)cc1`, the inhibition (at 20 µM) is reported as 74.3% (active).

With `CCOC(=O)c1c(/N=C/C2C(=O)NC(=O)NC2=O)sc2c1CCC2` the inhibition (at 20 µM) was 6.8% (inactive).

With `Cn1c(O)c(C=Nc2ccccc2)c(=O)n(C)c1=O` the inhibition (at 20 µM) was 1.3% (inactive).

With `CCCCn1c(O)c(C(=O)/C=C/c2c[nH]c3ccccc23)c(=O)[nH]c1=O` the inhibition (at 20 µM) was 97.6% (active).

With `CC(=O)c1cccc(OCC(O)CN2CC=C(c3ccccc3)CC2)c1` (stereo not drawn) the inhibition (at 20 µM) was -1% (inactive).
